Test results reported in PubChem BioAssay (EPA / NIEHS).
Inconclusive results are not listed. Active and inactive are the calls of the source. Rule for the calls, unless noted: active = hit-call score of the fitted dose curve at least 0.9, where 1 is the maximum; inactive = score below 0.9.

Legend:
[1] = target: Oxysterols receptor LXR-beta (Homo sapiens) (UniProt P55055); assay: ATG_LXRb_TRANS: Attagene TRANS-FACTORIAL HepG2 Assay for human Liver X Receptor beta (LXRb) (AID 2282981; active = hit-call score of the fitted dose curve at least 0.9, where 1 is the maximum); conditions: HepG2 Attagene TRANS GAL4-LXRb reporter, mRNA
Method in brief: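 Transient transfection HepG2 (multiplexed RTUs, GAL4-UAS); NR-Gal4 chimera; 24 h exposure; RNA → RT-PCR → 6-FAM primer extension → HpaI → CE; increase vs DMSO.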

[2] = ATG_M_32_TRANS: Attagene TRANS-FACTORIAL HepG2 Assay for M32 Transcription Factor (Internal Marker) (AID 2282984; active = hit-call score of the fitted dose curve at least 0.9, where 1 is the maximum;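 note: transcript level of a background control reporter unit measured by RT-PCR and capillary electrophoresis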); conditions: HepG2 Attagene TRANS M32 internal marker reporter
Method in brief: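 Measures reporter mRNA induction in human HepG2 liver cells after 24 h chemical treatment. Transcripts from transiently transfected GAL4-UAS reporter units are amplified, fluorescently labelled and sized by capillary electrophoresis; gain of signal relative to DMSO.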

[3] = target: Nuclear receptor subfamily 4 group A member 2 (Homo sapiens) (UniProt P43354); assay: ATG_NURR1_TRANS: Attagene TRANS-FACTORIAL HepG2 Assay for human Nuclear Receptor Related Protein 1 (NURR1) (AID 2282985; active = hit-call score of the fitted dose curve at least 0.9, where 1 is the maximum); conditions: HepG2 Attagene TRANS reporter, mRNA readout
Method in brief: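 Transient transfection of HepG2, human liver cells, with multiple GAL4-UAS reporter transcription units. Cells dosed 24 h, RNA isolated, reverse-transcribed, PCR-amplified, FAM-labelled, HpaI-digested, sized by capillary electrophoresis. DMSO served as negative control.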

[4] = target: Transcriptional activator Myb (Homo sapiens) (UniProt P10242); assay: ATG_Myb_CIS: Attagene CIS-FACTORIAL HepG2 Assay for human Myeloblastosis (Myb) Proto-Oncogene Transcription Factor (AID 2282986); conditions: HepG2 Attagene CIS-FACTORIAL Myb reporter transcription; actives raise or lower the signal
Method in brief: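 Reporter mRNA is quantified by RT-PCR and capillary electrophoresis 24 h after dosing HepG2 cells transfected with cis-regulated reporter units, which track endogenous transcription factor activity. Gain and loss of signal are fitted versus DMSO baseline.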

[5] = ATG_NFI_CIS: Attagene CIS-FACTORIAL HepG2 Assay for human Nuclear Factor I (NFI) (AID 2282989); conditions: HepG2 cis-regulatory reporter, NFI response element transcription; actives raise or lower the signal
Method in brief: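 Endogenous TF activity in HepG2 cells transiently transfected with cis-element-driven multiplexed reporter units, read 24 h after dosing. Reporter mRNA quantified by RT-PCR, 6-FAM labelling, HpaI digestion and capillary electrophoresis; bidirectional fit versus DMSO.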

[6] = target: Myc proto-oncogene protein (Homo sapiens) (UniProt P01106); assay: ATG_Myc_CIS: Attagene CIS-FACTORIAL HepG2 Assay for human Myelocytomatosis (Myc) Proto-Oncogene Transcription Factor (AID 2282990); conditions: HepG2, Attagene cis-reporter transcription factor activity; actives raise or lower the signal
Method in brief: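 HepG2, transient MRTU transfection (cis promoters, endogenous TFs); 24 h dosing; TriZol RNA → oligo(dT) RT → PCR → 6-FAM primer extension → HpaI cut → CE. Bidirectional fit vs DMSO.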

[7] = ATG_NF_kB_CIS: Attagene CIS-FACTORIAL HepG2 Assay for human Nuclear Factor Kappa B (NF-kB) (AID 2282991); conditions: HepG2 Attagene cis-factorial NF-kB reporter mRNA; actives raise or lower the signal
Method in brief: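 Readout is reporter transcript level, gain or loss versus DMSO, measured 24 h post-dose via RT-PCR, fluorescent labelling and capillary electrophoresis. Human HepG2 liver cells carried transiently transfected CIS reporter constructs reflecting endogenous factors.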

[8] = ATG_NRF2_ARE_CIS: Attagene CIS-FACTORIAL HepG2 Assay for human Nuclear Factor Erythroid 2 Related Factor 2 (NFR2) response to Antioxidant Response Elements (ARE) (AID 2282992); conditions: HepG2 Attagene ARE/NRF2 reporter, transcription factor activity; actives raise or lower the signal;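 for AC50: reporter mRNA level measured by RT-PCR and capillary electrophoresis fluorescence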
Method in brief: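 Transient MRTU transfection of HepG2; 24 h compound exposure; TriZol RNA, RT with oligo(dT), PCR, 6-FAM primer extension, HpaI cut, CE. Bidirectional fit vs DMSO.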

[9] = ATG_Oct_MLP_CIS: Attagene CIS-FACTORIAL HepG2 Assay for human Octamer-Binding Transcription Factor (Oct) (AID 2282993); conditions: HepG2 Attagene cis-factorial Oct reporter, mRNA; actives raise or lower the signal
Method in brief: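 HepG2 cells transiently transfected with cis-element-driven reporter transcription units (endogenous TF activity); 24 h compound exposure. Reporter mRNA quantified by RT-PCR, 6-FAM labelling, HpaI digestion and capillary electrophoresis; bidirectional fit versus DMSO baseline.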

[10] = target: Nuclear respiratory factor 1 (Homo sapiens) (UniProt Q16656); assay: ATG_NRF1_CIS: Attagene CIS-FACTORIAL HepG2 Assay for human Nuclear Respiratory Factor 1 (NRF1) Orphan Gene (AID 2282987); conditions: HepG2 NRF1 cis-element reporter, Attagene multiplex; actives raise or lower the signal
Method in brief: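 Endogenous NRF1-driven reporter transcription in transfected HepG2 cells after 24 h treatment. Readout: RT-PCR products, 6-FAM labelled and resolved by capillary electrophoresis; changes fitted both directions relative to DMSO.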

[11] = target: Cellular tumor antigen p53 (Homo sapiens) (UniProt P04637); assay: ATG_p53_CIS: Attagene CIS-FACTORIAL HepG2 Assay for human p53 Transcription Factor (AID 2282994); conditions: HepG2 p53 cis-element reporter, Attagene mRNA; actives raise or lower the signal
Method in brief: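 HepG2, transient MRTU transfection (cis promoter elements, endogenous TFs); 24 h dosing; RNA isolation, RT-PCR, 6-FAM primer extension, HpaI digest, CE fluorescence; bidirectional fit vs DMSO.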

[12] = target: Oxysterols receptor LXR-alpha (Homo sapiens) (UniProt Q13133); assay: ATG_LXRa_TRANS: Attagene TRANS-FACTORIAL HepG2 Assay for human Liver X Receptor alpha (LXRa) (AID 2282980; active = hit-call score of the fitted dose curve at least 0.9, where 1 is the maximum); conditions: HepG2 Attagene TRANS reporter, LXRa transactivation
Method in brief: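 Chemical-induced reporter mRNA measured by RT-PCR with fluorescent labelling and capillary electrophoresis after 24 h dosing of transiently transfected HepG2 cells expressing exogenous NR-Gal4 chimeras; increases scored against DMSO baseline.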

[13] = ATG_M_06_TRANS: Attagene TRANS-FACTORIAL HepG2 Assay for M06 Transcription Factor (Internal Marker) (AID 2282983; active = hit-call score of the fitted dose curve at least 0.9, where 1 is the maximum); conditions: HepG2 Attagene TRANS M06 internal marker reporter
Method in brief: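 Cells: HepG2, transient multi-reporter transfection. Exposure: 24 h. Detection: RT-PCR, 6-FAM labelling, HpaI digestion (2 h, 37 °C), capillary electrophoresis. Baseline: DMSO.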

[14] = BSK_3C_TissueFactor: BioMAP Diversity Plus: 3C Assay for Tissue Factor Biomarker Activity (AID 2282997); conditions: BioMAP 3C HUVEC, tissue factor biomarker readout; actives raise or lower the signal
Method in brief: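 Dosing of human umbilical vein endothelial cells preceded a 24 h incubation. Tissue Factor was then read by ELISA, with increases and decreases both scored relative to DMSO controls.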

[15] = BSK_3C_uPAR: BioMAP Diversity Plus: 3C Assay for Urokinase-type plasminogen activator receptor (uPAR) Biomarker Activity (AID 2282998); conditions: BioMAP 3C HUVEC, uPAR biomarker ELISA; actives raise or lower the signal
Method in brief: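 Primary human umbilical vein endothelial cells, 3C system; surface uPAR measured by ELISA 24 h after dosing. Cytotoxicity via SRB total protein in parallel cultures; bidirectional fit against DMSO.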

[16] = BSK_3C_VCAM1: BioMAP Diversity Plus: 3C Assay for Vascular cell adhesion molecule 1 (VCAM1) Biomarker Activity (AID 2282999); conditions: BioMAP 3C HUVEC, VCAM1 ELISA, cytokine-stimulated; actives raise or lower the signal
Method in brief: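 Endothelial cells from human umbilical vein are treated with test chemical. At 24 h, VCAM-1 is measured by ELISA, and responses in either direction are fitted relative to DMSO.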

[17] = BSK_4H_Eotaxin3: BioMAP Diversity Plus: 4H Assay for Eotaxin 3 Biomarker Activity (AID 2283000); conditions: primary human endothelial cells (HUVEC); actives raise or lower the signal
Method in brief: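 Human umbilical vein endothelial cells (BSK_4H system) dosed with test chemical; Eotaxin-3 (CCL26) measured by ELISA 24 h after dosing. Bidirectional curve fitting relative to DMSO negative control as baseline.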

Measured: AC50

Sequence of Oxysterols receptor LXR-beta (Homo sapiens) (P55055 whole entry, looked up, the tested form may be a part): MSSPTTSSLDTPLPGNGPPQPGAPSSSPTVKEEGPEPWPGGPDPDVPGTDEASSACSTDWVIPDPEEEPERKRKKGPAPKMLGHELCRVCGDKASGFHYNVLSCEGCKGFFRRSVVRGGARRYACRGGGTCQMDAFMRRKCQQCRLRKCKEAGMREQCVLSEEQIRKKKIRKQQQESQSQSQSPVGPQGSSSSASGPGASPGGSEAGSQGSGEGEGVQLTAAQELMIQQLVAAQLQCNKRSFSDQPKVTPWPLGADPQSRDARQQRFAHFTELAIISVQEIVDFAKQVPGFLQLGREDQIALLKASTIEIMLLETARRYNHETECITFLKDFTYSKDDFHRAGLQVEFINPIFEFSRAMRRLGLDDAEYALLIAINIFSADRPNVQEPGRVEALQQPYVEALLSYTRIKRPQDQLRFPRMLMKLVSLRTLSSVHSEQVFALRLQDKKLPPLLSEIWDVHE
Sequence of Transcriptional activator Myb (Homo sapiens) (P10242 whole entry, looked up): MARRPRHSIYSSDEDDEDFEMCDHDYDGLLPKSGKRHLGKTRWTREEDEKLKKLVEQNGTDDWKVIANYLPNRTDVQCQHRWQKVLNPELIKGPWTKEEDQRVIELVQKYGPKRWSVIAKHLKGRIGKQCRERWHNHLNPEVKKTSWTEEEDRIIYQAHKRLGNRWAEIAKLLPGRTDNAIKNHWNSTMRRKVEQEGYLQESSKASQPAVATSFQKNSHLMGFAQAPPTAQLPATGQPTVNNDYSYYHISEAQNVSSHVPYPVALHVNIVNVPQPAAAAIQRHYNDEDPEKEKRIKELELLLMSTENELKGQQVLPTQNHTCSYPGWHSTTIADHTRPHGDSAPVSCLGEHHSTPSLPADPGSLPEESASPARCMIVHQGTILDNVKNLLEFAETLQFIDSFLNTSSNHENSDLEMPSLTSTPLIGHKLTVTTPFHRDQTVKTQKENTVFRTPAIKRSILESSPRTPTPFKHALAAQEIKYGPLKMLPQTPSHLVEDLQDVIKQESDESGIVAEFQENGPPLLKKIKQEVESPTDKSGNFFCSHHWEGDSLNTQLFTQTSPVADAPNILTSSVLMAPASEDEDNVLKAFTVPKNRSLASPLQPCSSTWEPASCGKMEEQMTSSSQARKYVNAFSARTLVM
Sequence of Myc proto-oncogene protein (Homo sapiens) (P01106 whole entry, looked up): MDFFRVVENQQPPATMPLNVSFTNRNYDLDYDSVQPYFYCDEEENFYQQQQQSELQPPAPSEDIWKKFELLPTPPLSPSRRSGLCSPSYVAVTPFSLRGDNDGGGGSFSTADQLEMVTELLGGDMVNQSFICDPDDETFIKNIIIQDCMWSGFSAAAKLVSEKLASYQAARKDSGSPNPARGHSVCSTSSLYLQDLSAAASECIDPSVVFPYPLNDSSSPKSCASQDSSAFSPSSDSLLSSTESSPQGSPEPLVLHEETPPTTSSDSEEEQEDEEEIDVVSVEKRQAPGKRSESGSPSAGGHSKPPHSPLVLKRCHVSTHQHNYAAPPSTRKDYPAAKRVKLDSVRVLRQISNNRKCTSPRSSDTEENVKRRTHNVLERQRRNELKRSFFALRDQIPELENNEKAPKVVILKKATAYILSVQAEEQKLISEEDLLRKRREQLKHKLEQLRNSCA
Sequence of Cellular tumor antigen p53 (Homo sapiens) (P04637 whole entry, looked up): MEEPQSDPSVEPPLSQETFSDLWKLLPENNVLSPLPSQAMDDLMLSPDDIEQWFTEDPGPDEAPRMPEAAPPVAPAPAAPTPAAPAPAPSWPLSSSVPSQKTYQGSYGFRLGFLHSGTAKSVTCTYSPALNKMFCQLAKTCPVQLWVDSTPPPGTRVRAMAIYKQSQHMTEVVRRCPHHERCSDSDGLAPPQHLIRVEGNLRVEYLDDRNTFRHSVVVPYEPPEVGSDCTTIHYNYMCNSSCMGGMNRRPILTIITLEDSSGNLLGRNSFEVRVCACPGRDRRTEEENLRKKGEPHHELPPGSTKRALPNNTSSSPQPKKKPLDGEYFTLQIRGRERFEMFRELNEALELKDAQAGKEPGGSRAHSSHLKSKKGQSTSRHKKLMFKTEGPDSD
Sequence of Nuclear receptor subfamily 4 group A member 2 (Homo sapiens) (P43354 whole entry, looked up, the tested form may be a part): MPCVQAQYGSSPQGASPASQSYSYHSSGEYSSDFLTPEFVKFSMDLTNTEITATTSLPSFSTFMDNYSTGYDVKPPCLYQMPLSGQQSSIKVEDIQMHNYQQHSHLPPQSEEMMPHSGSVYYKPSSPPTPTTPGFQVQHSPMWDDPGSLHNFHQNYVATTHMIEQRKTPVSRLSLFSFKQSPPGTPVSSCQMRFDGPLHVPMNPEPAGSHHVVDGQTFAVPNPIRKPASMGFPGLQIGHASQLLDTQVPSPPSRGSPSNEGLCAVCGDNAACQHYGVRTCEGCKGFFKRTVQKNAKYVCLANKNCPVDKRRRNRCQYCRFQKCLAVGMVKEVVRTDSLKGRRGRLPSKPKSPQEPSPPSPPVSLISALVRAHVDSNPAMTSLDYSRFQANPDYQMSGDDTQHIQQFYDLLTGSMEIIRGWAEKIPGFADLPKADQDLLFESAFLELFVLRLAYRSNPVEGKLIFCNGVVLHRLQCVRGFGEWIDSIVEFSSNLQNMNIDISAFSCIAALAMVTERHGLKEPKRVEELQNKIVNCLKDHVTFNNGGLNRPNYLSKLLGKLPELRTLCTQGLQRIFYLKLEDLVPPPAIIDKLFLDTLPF
Sequence of Nuclear respiratory factor 1 (Homo sapiens) (Q16656 whole entry, looked up): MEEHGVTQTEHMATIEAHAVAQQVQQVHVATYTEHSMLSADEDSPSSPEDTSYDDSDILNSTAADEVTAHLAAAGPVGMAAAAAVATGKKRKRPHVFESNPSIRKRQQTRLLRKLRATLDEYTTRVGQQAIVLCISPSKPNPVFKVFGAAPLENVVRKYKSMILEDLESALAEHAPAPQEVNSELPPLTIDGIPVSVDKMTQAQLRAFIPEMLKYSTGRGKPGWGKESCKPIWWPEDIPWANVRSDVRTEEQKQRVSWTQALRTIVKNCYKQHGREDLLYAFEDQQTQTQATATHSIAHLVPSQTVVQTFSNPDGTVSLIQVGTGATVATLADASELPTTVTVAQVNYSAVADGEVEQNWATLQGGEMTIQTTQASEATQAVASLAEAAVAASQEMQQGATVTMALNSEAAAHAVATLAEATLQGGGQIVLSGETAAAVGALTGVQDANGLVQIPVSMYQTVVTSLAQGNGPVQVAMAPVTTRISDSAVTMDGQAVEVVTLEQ
Sequence of Oxysterols receptor LXR-alpha (Homo sapiens) (Q13133 whole entry, looked up, the tested form may be a part): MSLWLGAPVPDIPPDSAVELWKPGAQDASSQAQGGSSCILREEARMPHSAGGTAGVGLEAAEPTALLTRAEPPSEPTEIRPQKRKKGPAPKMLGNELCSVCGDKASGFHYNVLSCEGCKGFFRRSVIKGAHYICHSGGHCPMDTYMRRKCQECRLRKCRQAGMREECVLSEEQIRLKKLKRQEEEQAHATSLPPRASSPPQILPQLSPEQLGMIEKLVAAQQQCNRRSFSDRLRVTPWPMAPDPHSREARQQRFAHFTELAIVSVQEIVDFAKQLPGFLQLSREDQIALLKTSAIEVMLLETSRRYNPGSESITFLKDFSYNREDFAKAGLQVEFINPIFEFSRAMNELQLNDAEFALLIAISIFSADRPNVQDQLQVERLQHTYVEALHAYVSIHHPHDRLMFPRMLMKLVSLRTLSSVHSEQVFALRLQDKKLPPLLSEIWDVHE

Cc1ccc2oc(=O)ccc2c1
inactive: [1] | [2] | [3] | [4] | [5] | [6] | [7] | [9]
active: [8] 58.4 µM

CN(C)c1ccc(N=Nc2ccccc2C(=O)O)cc1
inactive: [1] | [2] | [3] | [10] | [5] | [6] | [7]
active: [8] 4.76 µM | [9] 23.3 µM | [11] 66.4 µM

CCOCC(=O)O
inactive: [12] | [4] | [10] | [5] | [7] | [9] | [11]

COC(=O)c1c(C)cc(O)c(C)c1O
inactive: [1] | [13] | [2] | [4] | [10] | [5] | [6] | [8] | [9] | [11]

C=C(C)[C@H]1CC=C(C)CC1
inactive: [1] | [13] | [3] | [4] | [10] | [5] | [8] | [11]

Nc1ncn([C@@H]2O[C@H](CO)[C@@H](O)[C@H]2O)c(=O)n1
inactive: [1] | [2] | [3] | [4] | [10] | [5] | [6] | [7]
active: [9] 8.32 µM | [11] 2.1 µM

CC(C)(c1cc(Br)c(OCCO)c(Br)c1)c1cc(Br)c(OCCO)c(Br)c1
active: [3] 21.5 µM | [10] 46.7 µM | [5] 45.1 µM | [8] 18.6 µM | [9] 17.7 µM | [11] 7 µM | [14] 16.2 µM | [15] 16.2 µM | [16] 27.3 µM | [17] 8.31 µM
inactive: [1] | [2] | [7]

Cc1c(C)c([N+](=O)[O-])c(C(C)(C)C)c([N+](=O)[O-])c1C
inactive: [1] | [13] | [2] | [4] | [10] | [5] | [6] | [8] | [9] | [11]
active: [3] 9.67 µM
